# From PubChem
# VLA-4 inh: inhibition in a human VLA-4 binding assay; AID 2557; P13612; VLA-4 expressing cells, ligand binding flow cytometry; inhibition, % (about 7 µM as worked out from the volumes in the protocol); hit rate 0.2% among 330,000; in the data active means inhibition above about 50%
# Bfl-1 A1 inh: inhibitors of the anti-apoptotic protein A1, read as caspase activation | MEF A1-2A-BIM cells, Caspase-Glo 3/7 luminescence, 3 h; percent of clofoctol response, vehicle zero | caspase activation, % (concentration not given with the values) | hit rate 0.066% among 330,000 | AID 2462;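 active means over half of replicate activation scores above 10%, or exactly half above 10 with the replicate mean above 10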
# ALR inh: human ALR oxidase inhibition via reduced H2O2; hit rate 3.8% among 290,000; AID 485317; purified ALR, DTT oxidation, H2O2 HRP-luminol luminescence; P55789; inhibition, % (no concentration beside the values);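 active means mean replicate inhibition above about 79%, with every replicate also reaching it, limit read from the data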
# Target sequence (P55789 whole entry, looked up): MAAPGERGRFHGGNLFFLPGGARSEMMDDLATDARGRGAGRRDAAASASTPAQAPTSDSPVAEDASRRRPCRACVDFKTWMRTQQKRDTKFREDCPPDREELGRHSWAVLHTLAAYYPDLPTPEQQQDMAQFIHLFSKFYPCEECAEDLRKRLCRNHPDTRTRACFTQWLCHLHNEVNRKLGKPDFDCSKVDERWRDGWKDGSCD
# AHR act: activators of human aryl hydrocarbon receptor; P35869; AHR-responsive luciferase reporter cells, luminescence; activation, % at 5 µM; hit rate 2.5% among 320,000; AID 2796; in the data active means activation above about 47%;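 further: 0% = vehicle wells and 100% = reference agonist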
# Efflux pump mplx: blocks antifungal efflux pumps in multiplex yeast assay | hit rate 0.44% among 330,000 | S. cerevisiae Candida pump triplex, Nile Red efflux | inhibition, % at 10 µM | AID 485275;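 active means plate passing quality check with inhibition over a set limit, or well fluorescence over plate mean plus 4 SD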;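 further: Nile Red retained in pooled yeast measured as flow cytometry median fluorescence; 0% = buffer negative control and 100% = Enniatin B positive control; higher means more Nile Red kept so more efflux inhibition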
# SUMO Mot1 rescue: SUMOylation pathway inhibition by Mot1-301 growth rescue; S. cerevisiae Mot1-301 growth rescue, ATP luminescence, 38.5C; percent above DMSO median, 100 means doubled; growth rescue, % at 18.8 µM; hit rate 1% among 320,000; AID 2716;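 active means every valid replicate shows activation above 250% relative to neutral control wells; inactive means the rest, any valid replicate at or below 250%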;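 further: OY570 slx delta 5 strain wells were the positive control but not used for scaling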
# Yeast Mot1 SUMO: yeast SUMO pathway inhibition in dose response; shares compounds with SUMO Mot1 rescue; S. cerevisiae Mot1-301 galactose growth, ATP luminescence, 24 h; -100 = growth of slx-deleted rescue strain; growth activity, percent, % at 42 µM; 2,300 tested, under 10 active; AID 493004;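 active means Signal drops as the depositor expects, and the fitted half-maximal dose is no more than ten times the top valid tested dose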;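 further: more negative values mean stronger growth rescue toward the control strain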
# Numbers without * were called inactive; ? = inconclusive; nt = no result given; + = active, no number. Most compounds without a hit are left out; they make up all but 7.2% or so of the library.
SMILES,VLA-4 inh,Bfl-1 A1 inh,ALR inh,AHR act,Efflux pump mplx,SUMO Mot1 rescue,Yeast Mot1 SUMO
CN(C(=O)CSc1nc(-c2ccccc2)c(-c2ccccc2)o1)C1CCS(=O)(=O)C1 (centres undefined),-8,1,1,-3,0,543*,1
c1ccc(CCCc2nc(-c3cccnc3)no2)cc1,9,0,nt,-4,0,628*,0
O=S(=O)(Nn1c(O)c(C=C2N=c3ccccc3=N2)sc1=S)c1ccccc1,-2,-1,nt,22,0,908*,1
Cc1cc(C)cc(C(=O)Oc2cc(C)[nH]c(=O)c2[N+](=O)[O-])c1,-8,0,-7,3,0,366*,0
COc1cc(C(=O)NCCC2=CCCCC2)ccc1OC1CCN(C(C)=O)CC1,7,0,3,-2,0,547*,1
Cc1ccc(S(=O)(=O)N2c3ccc(S(N)(=O)=O)cc3CC2C)cc1 (centres undefined),9,0,-3,0,0,+,1
Cc1ccc(C)c(OCCn2ccnc2)c1,6,0,-6,20,0,-24,nt
CC1CCCCN1C(=O)c1c([N+](=O)[O-])cnn1C (centres undefined),-11,0,1,0,0,25,nt
CC(=O)c1cccc(OCc2cc(C(=O)N3CCC(N4CCCCC4)CC3)no2)c1,-105,1,-23,1,0,-14,nt
CC(=O)c1ccccc1C(=O)N1CCCC(N2CCN(Cc3ccc4c(c3)OCO4)CC2)C1 (centres undefined),8,0,-1,4,0,360*,0
COCCn1c(=O)[nH]c(=O)c2cc(C(=O)c3cc(Cl)ccc3O)cnc21,-10,-1,nt,1,0,838*,0
CCCCN(C)CCNC(=O)c1cn(C)c(=O)c2c1c1ccccc1n2C,28,1,-6,13,1,-10,nt
Cc1cc(C(=O)NNC(=O)c2cccc(N(C)C)c2)c(C)o1,1,0,-2,1,0,6,nt
O=C(c1ccc(F)cc1)C(CN1CCOCC1)c1ccccc1 (centres undefined),-3,0,7,-2,0,372*,-2
CCCCNC(=O)CSc1nc2ccsc2c(=O)n1CCCC(=O)NCCc1ccc(S(N)(=O)=O)cc1,5,1,-3,-1,0,-4,nt
O=C(COc1ccc(-n2cnnn2)cc1)NCCc1ccc(F)cc1,12,1,-16,9,0,+,0
CN(C)C(=O)c1c2c(nc3ccccc13)CCCC2,0,-1,nt,5,0,+,0
Cc1cc(C)c(C)c(S(=O)(=O)NCC(=O)NCC2CCCCC2)c1C,6,1,2,2,0,-11,nt
CCc1ccc(CNCc2cccs2)cc1,-2,0,-1,4,0,5,nt
CCCN(CCC)CCNC(=O)C1c2ccccc2C(=O)N2CCc3ccccc3C12 (centres undefined),-7,0,nt,8,0,0,nt
CCOC(=O)CCN(c1ccccc1)S(=O)(=O)c1ccc(-c2ccc(=O)[nH]n2)s1,-2,2,-6,-2,0,588*,0
Cc1nc(-c2ccncc2)sc1C(=O)Nc1ccc(Br)cc1,10,0,6,62*,0,745*,0
COc1ccc2c(c1)[C@H]1[C@H](CO2)[C@H](c2ccccc2)[C@]2(C)C(=O)Nc3ccc(Br)cc3C(=O)N12,8,2,5,13,0,548*,-1
CCC(C)NCCOc1ccccc1C (centres undefined),-2,0,-6,3,0,386*,1
O=C(NCc1ccccc1F)C1CCCN1S(=O)(=O)c1ccc(Cl)cc1 (centres undefined),3,0,-9,0,0,-10,nt
SMILES,VLA-4 inh,Bfl-1 A1 inh,ALR inh,AHR act,Efflux pump mplx,SUMO Mot1 rescue,Yeast Mot1 SUMO
COCCn1c(SCc2ccc(F)cc2)nc2c1c(=O)[nH]c(=O)n2C,5,1,50,0,0,-11,nt
COc1cccc(C(=O)N2CCN(S(=O)(=O)Cc3ccccc3)CC2)c1OC,19,0,-1,-2,0,530*,0
COc1cccc(Cn2cnc3c(N)c(C)c(C)cc32)c1,-15,1,33,11,0,-5,nt
COc1ccc(S(=O)(=O)n2nc(-c3ccc(Cl)cc3)cc2N)cc1OC,42,0,4,22,0,388*,0
COc1ccc(-c2cc(C(F)(F)F)n3ncc(C(=O)O)c3n2)cc1OC,4,0,-9,0,0,367*,0
COC(=O)Cc1ccc(NC(=S)NCCCN2CCOCC2)cc1,-20,-1,-19,-2,0,3,nt
CC(C)=Cc1oc2ccc([N+](=O)[O-])cc2c1N1CC(C)OC(C)C1 (centres undefined),10,0,-6,7,0,24,nt
CSc1ncccc1C(=O)NCCc1ccccc1F,6,0,-3,-2,0,-28,nt
Clc1ccccc1-c1ccc2ncnc(NCc3cccs3)c2c1,2,0,-3,0,0,411*,-3
O=C1C2CCCN2C(=S)N1C1CCCCC1 (centres undefined),21,1,-3,0,0,622*,-1
COc1cccc2c1C(CO)N1C(C#N)C3CC(C(=O)O)C(C1C2)N3C (centres undefined),-15,0,-9,-3,0,-10,nt
O=C(NCc1cccnc1)c1ccccc1NS(=O)(=O)c1ccc(F)cc1F,nt,nt,nt,5,0,nt,nt
COCC(C)n1c(C)cc(C(=O)CSc2ccc(NC(C)=O)cc2)c1C (centres undefined),12,-1,98*,-4,0,+,0
O=C(NCC(=O)N1CCOCC1)c1ccc(Cl)c(Cl)c1,12,0,nt,6,0,9,nt
CC(CC(=O)N1CCN(c2cccc(Cl)c2)CC1)S(=O)(=O)c1ccc2c(c1)NC(=O)CO2 (centres undefined),0,?,-4,1,0,2,nt
CC(=O)Nc1c2c(nn1-c1ccc(C)cc1)CS(=O)(=O)C2,14,1,2,2,0,210,nt
Cc1ccc(NC(=O)CSc2sc3c(O)cc(=O)[nH]c3c2C#N)c(F)c1,-3,0,55,4,0,-3,nt
CCNC(=S)N=Nc1c(O)[nH]c2ccc([N+](=O)[O-])cc12,-6,-1,-15,27,0,-31,nt
CC1(C)C(C=C(Cl)Cl)C1C(=O)OCc1cccc(Oc2ccccc2)c1 (centres undefined),9,0,2,-1,0,463*,1
Nc1nnc(SCC(=O)OCC(=O)NC23CC4CC(CC(C4)C2)C3)s1,9,0,-8,0,0,-1,nt
COc1ccccc1NC(=O)CSc1nc(O)c(Cc2ccccc2)c(=O)[nH]1,9,-1,88*,1,0,+,1
O=C(NNC(=O)c1ccc2ccccc2n1)c1ccc(O)cc1,1,nt,nt,-4,0,nt,nt
